Screening results as filed in PubChem.
Shown are actives, neighbours in structure and some others; about 21% of the full set was active somewhere.
D3 ag – D3 dopamine receptor (human) agonism. P35462. D3R DiscoveRx beta-arrestin cells, luminescence, 90 min. max activation, %. 410,000 tested, 0.58% active; in the data active = max activation above about 30%
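Cells at 1500/well, incubated overnight, then treated with pinned compounds (dopamine as control) for 90 min at 37 degrees C. DiscoveRx reagent added for 30 - 60 minutes at room temperature; luminescence read.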
D3 antag – blocks the human D3 dopamine receptor; P35462; D3R cells, DiscoveRx beta-arrestin luminescence, antagonist mode; hits give low values; max response, negative = inhibition, %; 360,000 tested, 2.5% active; in the data active = max response below about -50%; inconclusive = no clear call, values can overlap the other calls
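Cells plated overnight at 1500 cells/well, then exposed to library compounds with dopamine controls for 90 minutes at 37 degrees C. DiscoveRx reagent added for 30–60 minutes at room temperature; luminescence read, quantitative HTS format.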
TDP1 cell noCPT – qHTS for Inhibitors of human tyrosyl-DNA phosphodiesterase 1 (TDP1): qHTS in cells in absence of CPT; DT40 Tdp1-/- hTDP1 cells, no CPT, ATP luminescence, 48 h; 420,000 tested, 15% active; Potency, µM (titrated, usually from 46.2 µM), actives largely listed as inhibitors; note: nearly all actives have a fitted effect of over 55% in size
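Growth of hTDP1-complemented DT40 Tdp1-knockout cells is measured by ATP luminescence after at least 48 hr compound exposure at 37 °C, with DMSO substituting for the 20 nM CPT used in the parallel screen.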
ClpP mod – qHTS Assay for Activators of ClpP; AID 651965, 2013; ATP-dependent Clp protease proteolytic subunit (Bacillus subtilis (strain 168)), P80244; purified B. subtilis ClpP, FRET peptide cleavage, 20 min; Potency, µM (titrated, usually from 57.5 µM); 340,000 tested, 1.9% active; active = well fitted falling curve with a large enough effect; inconclusive = small, poorly fitted or top-dose-only effect; inactive = no such curve, though single readings can be large or run the other way; note: the source files actives as falling curves though it sought activators and does not explain the sign; nearly all actives have a fitted effect of over 65% in size
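FRET quenching reversal measured ClpP activation: 10 microg/mL B. subtilis ClpP at pH 8 with the FRET-FV decapeptide, read at 430 nm after 320 nm excitation. The 20-min minus 0-min signal was scaled between DMSO/no-enzyme wells and ADEP (5.8 microM final).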
IL1B secr inh – blocks inflammasome-driven IL-1 beta release; THP-1 LPS/ATP IL-1B secretion, AlphaLISA, 16 h; hits give low values; 360,000 tested, 4.7% active; activity change, % at 57.5 µM; in the data active = activity change below about -50%; inconclusive = mostly about -30% to -49%
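Secreted IL-1B measured by AlphaLISA bead assay after 16 h compound exposure of THP-1 cells; compounds (final up to 57.5 uM) added 1 h before LPS (250 ng/mL) and ATP (1.25 mM) stimulation; lower signal means less secretion.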
TDP1 cell CPT – growth inhibition of DT40 Tdp1-/-;hTDP1 cells with camptothecin (screen for TDP1 inhibitors); 420,000 tested, 12% active; chicken DT40 Tdp1-/-;hTDP1 cells + 20 nM CPT, ATP luminescence, 48 h; Potency, µM (top dose mostly 46.2 µM), actives largely listed as inhibitors; note: nearly all actives have a fitted effect of over 55% in size
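Chicken DT40 Tdp1-/- cells stably complemented with human TDP1 were seeded at 400 cells/well in medium containing 20 nM camptothecin, exposed to pin-transferred compounds, and grown at 37 °C for at least 48 hr. Viability was read as ATP luminescence.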
Each line names hits and unclear results; the compound was inactive in the other large screens. Unless noted, calls come from the whole dose curve; as a rule, active = well fitted inhibition curve with a large enough effect; inconclusive = small, poorly fitted or top-dose-only effect; inactive = flat fitted curve, though single readings scatter.

O=C(COc1ccccc1)NCCc1csc(-c2ccc(F)cc2)n1	TDP1 cell noCPT inconclusive, TDP1 cell CPT 15µM (no result: D3 antag, IL1B secr inh)
Cc1nc(-c2ccccn2)sc1C(=O)Nc1ccc(Cl)c(Cl)c1	TDP1 cell noCPT 14.6µM, TDP1 cell CPT inconclusive
COc1cc(NC(=O)c2cnc(NCc3ccccc3)nc2C)cc(OC)c1OC	TDP1 cell noCPT inconclusive, TDP1 cell CPT inconclusive (no result: ClpP mod)
CCCCCCCN(C(=O)CCl)c1ccccc1C	TDP1 cell noCPT 14.6µM, IL1B secr inh -106.4, TDP1 cell CPT 18.4µM
CC(=NNc1ccc2ccccc2n1)c1ccccc1O	TDP1 cell noCPT inconclusive, IL1B secr inh -59, TDP1 cell CPT inconclusive
CCC1Oc2ccc(C)cc2N(CC(=O)N(Cc2ccc(C)o2)C2CC(C)(C)NC(C)(C)C2)C1=O (configuration not stated)	TDP1 cell noCPT inconclusive, TDP1 cell CPT 18µM (no result: IL1B secr inh)
O=C(c1ccccc1)N1CCN(C(=O)c2ccccc2)C1c1ccccc1	D3 antag -51
Cc1csc(=O)n1CC(=O)OCC(=O)Nc1ccc(C(N)=O)cc1	TDP1 cell noCPT 6.5µM
O=C(c1cc(COc2cccc(C(F)(F)F)c2)on1)N1C[C@H]2CC[C@H]1C2	TDP1 cell noCPT inconclusive, TDP1 cell CPT inconclusive
CCN(CC)CCOCCOc1cc(C)c(Cl)c(C)c1	TDP1 cell noCPT 18µM, TDP1 cell CPT 23µM
C=CCNc1nc(NCC)nc(N2CCOCC2)n1	none
CCN(CC)CCn1c2c(c(SCC(=O)Nc3ccc4c(c3)OCCO4)nc1=O)CCCC2	TDP1 cell noCPT inconclusive, TDP1 cell CPT inconclusive
CCc1ccc(CN(C)Cc2nc(Cc3ccc(OC)c(OC)c3)no2)nc1	TDP1 cell noCPT inconclusive, TDP1 cell CPT 16.4µM (no result: ClpP mod)
CC(C)(C)n1cnc2cc(NS(=O)(=O)c3ccccc3)ccc21	TDP1 cell noCPT inconclusive
Cc1ccc(C(=O)NCCC2=CCCCC2)cc1S(=O)(=O)N1CCOCC1	TDP1 cell noCPT inconclusive, TDP1 cell CPT inconclusive
CCN(CC)c1ccc(NC(=O)COc2ccccc2C#N)cc1S(=O)(=O)Nc1ccccc1OC	TDP1 cell noCPT 2.3µM, TDP1 cell CPT 2.6µM (no result: ClpP mod)
COc1ccc(S(=O)(=O)N(CC(=O)NCc2ccncc2)Cc2ccccc2)cc1	TDP1 cell noCPT 12µM, TDP1 cell CPT inconclusive (no result: ClpP mod)
CCC(C)n1c(SCC(=O)NCCc2ccc(S(N)(=O)=O)cc2)nc2ccsc2c1=O (configuration not stated)	TDP1 cell noCPT inconclusive, TDP1 cell CPT inconclusive
COc1ccc(S(=O)(=O)N(C)C[C@H]2Oc3ccc(NC(=O)Cc4cn(C)c5ccccc45)cc3C(=O)N([C@@H](C)CO)C[C@@H]2C)cc1	TDP1 cell noCPT 15µM, TDP1 cell CPT inconclusive
Cc1c(C(=O)N2CCC(C)CC2)c(S(=O)(=O)N2CCN(c3ccc(Cl)cc3)CC2)c(C)n1C	TDP1 cell noCPT inconclusive, TDP1 cell CPT inconclusive (no result: D3 antag, IL1B secr inh)
Cc1cccc(C)c1NC(=O)CNC(=O)c1ccc(N2CCCC2=O)cc1	none
CCNC(=O)Nc1nc2ccccc2s1	none
Cc1ccc(NC(=O)N(Cc2cccnc2)Cc2ccco2)cc1C	none
CCOc1ccc(OCCCC(=O)N2CCN(S(=O)(=O)c3ccccc3C#N)CC2)cc1	D3 antag inconclusive, TDP1 cell noCPT inconclusive, IL1B secr inh -52, TDP1 cell CPT inconclusive
O=C1c2cccc(NCCNCCO)c2C(=O)c2cccc(NCCNCCO)c21	TDP1 cell noCPT 0.73µM, IL1B secr inh -117, TDP1 cell CPT 0.37µM
Cc1cc(C(=O)CCC(=O)N(C)CC(=O)Nc2c(Cl)cccc2Cl)c(C)s1	TDP1 cell noCPT 11.6µM
COc1cc(C(=O)NNC(=O)c2ccccc2OCc2c(C)noc2C)cc(OC)c1OC	TDP1 cell noCPT inconclusive
O=C(OCC(=O)N1CCCC1)c1ccc(Cl)c([N+](=O)[O-])c1	IL1B secr inh -57 (no result: ClpP mod)
Cc1ccc(C)c(S(=O)(=O)Nc2ccccc2C(=O)Nc2ccc(S(=O)(=O)Nc3ncccn3)cc2)c1	ClpP mod 25µM
Nc1cc2c(cc1Cl)-c1ccc(Cl)cc1C2	TDP1 cell noCPT inconclusive
COC(=O)c1sc(NC(=O)COc2c(C)cccc2C)nc1C	TDP1 cell noCPT 11.6µM (no result: ClpP mod)
CCN(Cc1cnn(C)c1)C(=O)c1ccc(OC2CCN(S(=O)(=O)N(C)C)CC2)cc1	IL1B secr inh -68
CCOC(=O)N1CCN(C2CC(=O)N(c3ccc(C)cc3)C2=O)CC1 (configuration not stated)	D3 antag -63
O=c1cc(SCc2ccc(Cl)cc2Cl)nc[nH]1	none
CC(=C/c1ccccc1)/C=N/NC(=O)c1ccc2nc[nH]c2c1	TDP1 cell noCPT inconclusive
CCOc1ccc(/C=N/n2cc(-c3ccccc3)[nH]c2=S)cc1	TDP1 cell noCPT 5.2µM, TDP1 cell CPT 2.6µM
COc1ncnc2c1ncn2CCCN1CCN(Cc2ccc(C)cc2)CC1	none
COc1ccc(Cl)cc1-c1cc(C(=O)Nc2ccccc2)[nH]n1	TDP1 cell noCPT inconclusive, TDP1 cell CPT inconclusive
CCOC(=O)c1sc(NC(=O)c2cc3c(s2)CCC(C)C3)nc1C (configuration not stated)	TDP1 cell noCPT inconclusive, ClpP mod inconclusive
O=C(CCc1ccccc1)Nc1cccc(S(=O)(=O)N2CCOCC2)c1	TDP1 cell noCPT inconclusive, TDP1 cell CPT inconclusive
CC(=O)Nc1ccc(C(=O)COC(=O)C2CC3CCCC(C2)C3=O)cc1 (configuration not stated)	none
